# Reference: paper PMC7862700, “An all-to-all approach to the identification of sequence-specific readers for epigenetic DNA modifications on cytosine”
# Legend:
# Test in all cases: DAPPL (digital affinity profiling via proximity ligation, sequencing); 10 mM Tris-HCl pH 7.5, 50 mM NaCl, 1 mM DTT, 4% glycerol, room temperature, 30 min; GST-TFs on glutathione beads, 16-mer random dsDNA library, 0.1% formaldehyde crosslink after washing; high values mean tight binding
# [1] = molecular target: T1, FLI1 (Homo sapiens, UniProt Q01543 1-452); conditions: protein: recombinant; tags: N-terminal GST; dsDNA, one strand shown
# T1 sequence: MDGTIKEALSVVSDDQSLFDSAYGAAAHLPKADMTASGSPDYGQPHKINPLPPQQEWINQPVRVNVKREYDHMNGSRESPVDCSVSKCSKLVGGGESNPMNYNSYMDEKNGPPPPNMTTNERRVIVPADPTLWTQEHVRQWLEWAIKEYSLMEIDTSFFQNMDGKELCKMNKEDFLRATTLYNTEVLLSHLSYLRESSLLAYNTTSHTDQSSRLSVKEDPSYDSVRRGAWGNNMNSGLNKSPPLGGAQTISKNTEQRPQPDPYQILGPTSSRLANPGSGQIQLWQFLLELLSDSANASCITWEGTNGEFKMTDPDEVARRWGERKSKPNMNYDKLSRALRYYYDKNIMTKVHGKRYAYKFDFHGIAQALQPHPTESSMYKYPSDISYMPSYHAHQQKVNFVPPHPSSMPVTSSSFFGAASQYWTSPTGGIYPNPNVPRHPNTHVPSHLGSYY
# How it was run: (§1)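 Human transcription factors fused to GST were expressed in yeast, captured on glutathione beads, given DNA barcodes and pooled with a GST-only negative control. Pools were incubated with 200 nmole of a 16-mer random double-stranded DNA library in Tris/NaCl/DTT/glycerol buffer at room temperature for 30 min. They were then washed, crosslinked with 0.1% formaldehyde, proximity-ligated (BsaI/T4 ligase, 1 h, 37 °C), PCR-amplified and sequenced on an Illumina NextSeq500. Binding signal is each 6-mer's read frequency for a factor divided by its frequency for the GST control.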
# [2] = molecular target: T2, ELK1 (Homo sapiens, UniProt P19419 1-428); conditions: protein: recombinant; tags: N-terminal GST; dsDNA, one strand shown
# T2 sequence: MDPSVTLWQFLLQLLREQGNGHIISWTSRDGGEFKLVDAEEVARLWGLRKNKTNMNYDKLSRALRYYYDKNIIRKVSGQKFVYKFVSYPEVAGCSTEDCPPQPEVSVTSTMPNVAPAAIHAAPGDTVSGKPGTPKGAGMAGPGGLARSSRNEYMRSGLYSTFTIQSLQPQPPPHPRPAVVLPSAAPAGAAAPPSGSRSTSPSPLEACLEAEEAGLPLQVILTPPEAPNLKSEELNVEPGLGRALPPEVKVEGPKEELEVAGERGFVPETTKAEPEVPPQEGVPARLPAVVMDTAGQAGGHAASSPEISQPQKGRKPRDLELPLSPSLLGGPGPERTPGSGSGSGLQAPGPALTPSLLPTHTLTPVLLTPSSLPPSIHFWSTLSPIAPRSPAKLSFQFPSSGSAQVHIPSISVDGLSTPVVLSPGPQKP
# How it was run: as §1
# [3] = molecular target: T3, GABPA (Homo sapiens, UniProt Q06546 1-454); conditions: protein: recombinant; tags: N-terminal GST; dsDNA, one strand shown
# T3 sequence: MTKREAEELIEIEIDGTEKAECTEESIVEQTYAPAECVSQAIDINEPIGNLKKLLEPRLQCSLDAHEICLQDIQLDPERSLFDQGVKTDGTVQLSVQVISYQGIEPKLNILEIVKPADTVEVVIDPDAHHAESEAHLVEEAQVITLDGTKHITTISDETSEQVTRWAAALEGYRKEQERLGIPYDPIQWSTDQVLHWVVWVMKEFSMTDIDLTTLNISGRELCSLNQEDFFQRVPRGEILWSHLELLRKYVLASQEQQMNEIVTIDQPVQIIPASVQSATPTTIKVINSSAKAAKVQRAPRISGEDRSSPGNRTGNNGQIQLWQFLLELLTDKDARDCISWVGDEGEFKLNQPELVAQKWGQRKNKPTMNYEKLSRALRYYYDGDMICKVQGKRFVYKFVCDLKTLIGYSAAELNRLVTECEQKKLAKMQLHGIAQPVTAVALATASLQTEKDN
# How it was run: as §1
# [4] = molecular target: T4, ERG (Homo sapiens, UniProt P11308 1-479); conditions: protein: recombinant; tags: N-terminal GST; dsDNA, one strand shown
# T4 sequence: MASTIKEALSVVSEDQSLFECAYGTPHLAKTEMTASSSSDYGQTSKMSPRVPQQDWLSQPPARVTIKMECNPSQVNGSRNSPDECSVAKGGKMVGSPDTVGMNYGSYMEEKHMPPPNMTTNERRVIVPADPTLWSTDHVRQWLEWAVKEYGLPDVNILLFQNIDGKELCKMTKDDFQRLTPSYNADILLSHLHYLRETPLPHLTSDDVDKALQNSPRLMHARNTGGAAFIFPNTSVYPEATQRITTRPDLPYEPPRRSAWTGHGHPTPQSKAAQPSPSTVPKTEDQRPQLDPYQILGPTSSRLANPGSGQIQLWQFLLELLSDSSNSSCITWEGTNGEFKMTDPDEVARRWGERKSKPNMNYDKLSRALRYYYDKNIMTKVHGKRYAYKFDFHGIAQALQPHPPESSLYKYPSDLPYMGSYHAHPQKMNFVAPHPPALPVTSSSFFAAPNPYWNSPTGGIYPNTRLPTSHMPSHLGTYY
# How it was run: as §1
# [5] = molecular target: ELF1 (Homo sapiens, UniProt P32519 1-619); conditions: protein: recombinant; tags: N-terminal GST; dsDNA, one strand shown
# Chain of ELF1 (P32519 whole entry): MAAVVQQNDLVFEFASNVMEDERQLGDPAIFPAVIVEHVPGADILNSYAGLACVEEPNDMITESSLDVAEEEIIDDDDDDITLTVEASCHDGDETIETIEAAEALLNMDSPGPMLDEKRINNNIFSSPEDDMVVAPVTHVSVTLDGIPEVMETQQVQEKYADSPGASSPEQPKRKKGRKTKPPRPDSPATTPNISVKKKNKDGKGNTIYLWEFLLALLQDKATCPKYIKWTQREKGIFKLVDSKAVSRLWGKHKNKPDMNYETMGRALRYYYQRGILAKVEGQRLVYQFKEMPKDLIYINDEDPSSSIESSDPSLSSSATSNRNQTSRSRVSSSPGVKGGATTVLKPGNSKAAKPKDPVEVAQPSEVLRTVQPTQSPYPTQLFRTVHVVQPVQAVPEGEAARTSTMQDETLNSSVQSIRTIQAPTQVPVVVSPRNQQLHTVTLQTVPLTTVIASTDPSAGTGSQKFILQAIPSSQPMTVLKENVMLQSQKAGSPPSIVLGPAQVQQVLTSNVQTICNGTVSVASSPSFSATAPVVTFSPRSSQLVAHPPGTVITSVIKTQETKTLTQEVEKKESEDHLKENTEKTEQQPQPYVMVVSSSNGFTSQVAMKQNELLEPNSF
# How it was run: as §1
# [6] = molecular target: T5, EHF (Homo sapiens, UniProt Q9NZC4 1-300); conditions: protein: recombinant; tags: N-terminal GST; dsDNA, one strand shown
# T5 sequence: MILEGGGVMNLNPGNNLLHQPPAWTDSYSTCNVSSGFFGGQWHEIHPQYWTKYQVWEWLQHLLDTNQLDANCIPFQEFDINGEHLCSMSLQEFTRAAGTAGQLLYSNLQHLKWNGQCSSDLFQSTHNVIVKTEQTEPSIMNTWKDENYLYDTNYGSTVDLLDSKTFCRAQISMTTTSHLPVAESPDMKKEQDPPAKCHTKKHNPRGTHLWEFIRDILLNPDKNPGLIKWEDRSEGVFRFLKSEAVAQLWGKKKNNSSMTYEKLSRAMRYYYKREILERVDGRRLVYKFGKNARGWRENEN
# How it was run: as §1
# [7] = molecular target: SPI1 (Homo sapiens, UniProt P17947 1-270); conditions: protein: recombinant; tags: N-terminal GST; dsDNA, one strand shown
# How it was run: as §1
# [8] = molecular target: SPIB (Homo sapiens, UniProt Q01892 1-262); conditions: protein: recombinant; tags: N-terminal GST; dsDNA, one strand shown
# Chain of SPIB (Q01892 whole entry): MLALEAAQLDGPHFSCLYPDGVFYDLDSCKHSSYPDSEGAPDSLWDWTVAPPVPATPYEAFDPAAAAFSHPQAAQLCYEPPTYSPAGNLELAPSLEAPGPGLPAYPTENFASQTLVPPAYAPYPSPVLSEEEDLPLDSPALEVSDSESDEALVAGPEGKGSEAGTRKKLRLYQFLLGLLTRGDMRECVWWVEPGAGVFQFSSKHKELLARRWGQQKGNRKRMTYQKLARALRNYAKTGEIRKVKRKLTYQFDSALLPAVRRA
# How it was run: as §1
# [9] = molecular target: T6, ELK3 (Homo sapiens, UniProt P41970 1-407); conditions: protein: recombinant; tags: N-terminal GST; dsDNA, one strand shown
# T6 sequence: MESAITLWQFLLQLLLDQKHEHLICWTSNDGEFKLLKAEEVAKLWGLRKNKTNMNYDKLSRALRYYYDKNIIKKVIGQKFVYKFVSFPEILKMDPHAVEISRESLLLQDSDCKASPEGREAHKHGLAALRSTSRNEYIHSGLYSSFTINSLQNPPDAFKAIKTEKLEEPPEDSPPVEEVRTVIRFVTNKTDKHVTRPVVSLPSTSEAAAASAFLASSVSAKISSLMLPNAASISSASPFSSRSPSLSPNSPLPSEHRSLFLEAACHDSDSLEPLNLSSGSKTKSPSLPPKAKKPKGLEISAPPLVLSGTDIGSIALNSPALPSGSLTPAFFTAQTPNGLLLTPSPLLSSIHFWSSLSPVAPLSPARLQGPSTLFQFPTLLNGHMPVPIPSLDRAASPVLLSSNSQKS
# How it was run: as §1
# [10] = molecular target: T7, FEV (Homo sapiens, UniProt Q99581 1-238); conditions: protein: recombinant; tags: N-terminal GST; dsDNA, one strand shown
# T7 sequence: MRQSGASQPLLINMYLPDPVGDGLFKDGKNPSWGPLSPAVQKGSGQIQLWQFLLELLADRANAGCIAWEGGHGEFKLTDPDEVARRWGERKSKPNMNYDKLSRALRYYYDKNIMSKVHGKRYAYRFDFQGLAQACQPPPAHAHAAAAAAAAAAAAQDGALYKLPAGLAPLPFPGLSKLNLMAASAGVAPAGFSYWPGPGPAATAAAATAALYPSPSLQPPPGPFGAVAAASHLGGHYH
# How it was run: as §1
# [11] = molecular target: ETV5 (Homo sapiens, UniProt P41161 1-510); conditions: protein: recombinant; tags: N-terminal GST; dsDNA, one strand shown
# Chain of ETV5 (P41161 whole entry): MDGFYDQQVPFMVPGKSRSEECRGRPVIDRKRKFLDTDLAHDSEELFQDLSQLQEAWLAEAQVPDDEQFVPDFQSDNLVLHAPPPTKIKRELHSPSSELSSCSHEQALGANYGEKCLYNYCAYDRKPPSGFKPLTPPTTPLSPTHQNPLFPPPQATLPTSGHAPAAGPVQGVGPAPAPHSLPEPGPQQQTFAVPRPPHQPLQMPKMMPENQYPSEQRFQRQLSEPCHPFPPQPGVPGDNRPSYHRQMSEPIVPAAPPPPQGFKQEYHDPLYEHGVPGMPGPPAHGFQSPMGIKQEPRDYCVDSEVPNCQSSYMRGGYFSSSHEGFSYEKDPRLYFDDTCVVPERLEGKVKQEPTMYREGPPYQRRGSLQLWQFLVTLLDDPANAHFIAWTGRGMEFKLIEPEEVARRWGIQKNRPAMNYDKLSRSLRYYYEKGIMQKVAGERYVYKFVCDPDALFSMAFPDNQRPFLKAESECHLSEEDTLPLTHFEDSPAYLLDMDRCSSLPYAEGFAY
# How it was run: as §1
# [12] = molecular target: HSF1 (Homo sapiens, UniProt Q00613 1-529); conditions: protein: recombinant; tags: N-terminal GST; chain copies: 3; dsDNA, one strand shown
# Chain of HSF1 (Q00613 whole entry): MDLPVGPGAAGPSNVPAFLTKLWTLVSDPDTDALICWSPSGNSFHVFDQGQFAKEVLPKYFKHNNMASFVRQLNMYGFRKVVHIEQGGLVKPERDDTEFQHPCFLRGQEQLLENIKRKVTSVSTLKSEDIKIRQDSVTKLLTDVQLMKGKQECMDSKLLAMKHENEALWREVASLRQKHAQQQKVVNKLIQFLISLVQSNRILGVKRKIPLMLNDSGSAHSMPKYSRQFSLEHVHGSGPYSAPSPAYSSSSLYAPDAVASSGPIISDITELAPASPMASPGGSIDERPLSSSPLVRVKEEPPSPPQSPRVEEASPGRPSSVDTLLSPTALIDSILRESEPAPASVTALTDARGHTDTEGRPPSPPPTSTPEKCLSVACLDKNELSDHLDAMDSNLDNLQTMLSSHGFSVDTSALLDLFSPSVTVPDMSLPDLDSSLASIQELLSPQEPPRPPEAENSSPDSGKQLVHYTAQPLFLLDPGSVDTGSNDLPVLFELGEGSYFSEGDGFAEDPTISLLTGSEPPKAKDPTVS
# How it was run: as §1
# [13] = molecular target: T8, SPIC (Homo sapiens, UniProt Q8N5J4 1-248); conditions: protein: recombinant; tags: N-terminal GST; dsDNA, one strand shown
# T8 sequence: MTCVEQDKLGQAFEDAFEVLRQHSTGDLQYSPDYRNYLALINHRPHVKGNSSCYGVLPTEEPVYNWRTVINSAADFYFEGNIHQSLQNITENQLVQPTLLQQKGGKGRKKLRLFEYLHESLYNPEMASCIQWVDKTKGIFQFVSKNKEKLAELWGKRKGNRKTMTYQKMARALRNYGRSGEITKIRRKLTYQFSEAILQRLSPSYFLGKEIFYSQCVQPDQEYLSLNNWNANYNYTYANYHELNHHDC
# How it was run: as §1
# [14] = molecular target: ELF4 (Homo sapiens, UniProt Q99607 1-663); conditions: protein: recombinant; tags: N-terminal GST; dsDNA, one strand shown
# Chain of ELF4 (Q99607 whole entry): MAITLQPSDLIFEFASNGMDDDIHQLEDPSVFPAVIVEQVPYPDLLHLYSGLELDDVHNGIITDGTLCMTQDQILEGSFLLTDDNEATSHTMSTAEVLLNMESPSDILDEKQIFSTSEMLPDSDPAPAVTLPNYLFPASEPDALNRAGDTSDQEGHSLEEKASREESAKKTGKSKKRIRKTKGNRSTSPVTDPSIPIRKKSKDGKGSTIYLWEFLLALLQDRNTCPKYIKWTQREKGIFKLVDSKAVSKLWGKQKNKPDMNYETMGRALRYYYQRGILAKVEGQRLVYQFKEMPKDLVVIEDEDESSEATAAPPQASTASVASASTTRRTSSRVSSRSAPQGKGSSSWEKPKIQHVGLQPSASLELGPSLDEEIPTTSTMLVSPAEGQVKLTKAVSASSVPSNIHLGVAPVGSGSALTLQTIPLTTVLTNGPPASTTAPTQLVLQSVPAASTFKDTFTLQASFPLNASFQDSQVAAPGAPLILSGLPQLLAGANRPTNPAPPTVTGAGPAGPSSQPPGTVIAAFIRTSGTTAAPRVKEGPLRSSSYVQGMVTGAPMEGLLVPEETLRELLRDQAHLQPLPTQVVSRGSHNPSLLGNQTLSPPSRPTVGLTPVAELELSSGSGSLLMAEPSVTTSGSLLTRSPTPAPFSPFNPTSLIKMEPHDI
# How it was run: as §1
# [15] = molecular target: T9, ELK4 (Homo sapiens, UniProt P28324-2 1-405); conditions: protein: recombinant; tags: N-terminal GST; dsDNA, one strand shown
# T9 sequence: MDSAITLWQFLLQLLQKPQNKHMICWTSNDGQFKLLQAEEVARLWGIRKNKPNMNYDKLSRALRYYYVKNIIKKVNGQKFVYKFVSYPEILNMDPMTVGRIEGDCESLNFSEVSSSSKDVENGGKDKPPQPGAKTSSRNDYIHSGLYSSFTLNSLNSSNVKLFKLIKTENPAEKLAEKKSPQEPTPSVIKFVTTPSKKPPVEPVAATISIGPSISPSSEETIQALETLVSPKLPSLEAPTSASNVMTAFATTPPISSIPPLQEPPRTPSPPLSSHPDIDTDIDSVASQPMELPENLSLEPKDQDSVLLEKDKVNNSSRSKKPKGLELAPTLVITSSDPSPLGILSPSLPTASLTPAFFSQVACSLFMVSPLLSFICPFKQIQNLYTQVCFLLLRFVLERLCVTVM
# How it was run: as §1
# [16] = molecular target: T10, ETV2 (Homo sapiens, UniProt O00321 1-342); conditions: protein: recombinant; tags: N-terminal GST; dsDNA, one strand shown
# T10 sequence: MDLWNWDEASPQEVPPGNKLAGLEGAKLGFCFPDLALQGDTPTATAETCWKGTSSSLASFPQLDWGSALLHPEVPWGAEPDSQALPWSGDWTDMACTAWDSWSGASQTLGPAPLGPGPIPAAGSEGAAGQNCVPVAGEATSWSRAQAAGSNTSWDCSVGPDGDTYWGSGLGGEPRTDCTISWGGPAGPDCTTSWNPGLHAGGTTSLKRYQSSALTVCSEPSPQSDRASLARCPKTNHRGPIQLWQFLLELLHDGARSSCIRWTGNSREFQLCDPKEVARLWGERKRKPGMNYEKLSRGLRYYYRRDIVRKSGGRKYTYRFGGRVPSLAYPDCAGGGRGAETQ
# How it was run: as §1
# [17] = molecular target: T11, ELF3 (Homo sapiens, UniProt P78545 1-371); conditions: protein: recombinant; tags: N-terminal GST; dsDNA, one strand shown
# T11 sequence: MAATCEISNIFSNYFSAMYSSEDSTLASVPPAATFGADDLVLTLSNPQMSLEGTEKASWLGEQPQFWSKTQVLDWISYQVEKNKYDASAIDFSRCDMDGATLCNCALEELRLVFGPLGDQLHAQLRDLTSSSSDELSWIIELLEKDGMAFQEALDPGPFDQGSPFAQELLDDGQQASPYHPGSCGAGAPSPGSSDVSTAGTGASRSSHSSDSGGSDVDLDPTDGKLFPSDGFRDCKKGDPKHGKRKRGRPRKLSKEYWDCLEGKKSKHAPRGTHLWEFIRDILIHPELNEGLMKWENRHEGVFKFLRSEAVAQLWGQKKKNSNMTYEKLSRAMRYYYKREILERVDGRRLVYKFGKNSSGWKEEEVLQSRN
# How it was run: as §1
# [18] = molecular target: CRX (Homo sapiens, UniProt O43186 1-299); conditions: protein: recombinant; tags: N-terminal GST; dsDNA, one strand shown
# Chain of CRX (O43186 whole entry): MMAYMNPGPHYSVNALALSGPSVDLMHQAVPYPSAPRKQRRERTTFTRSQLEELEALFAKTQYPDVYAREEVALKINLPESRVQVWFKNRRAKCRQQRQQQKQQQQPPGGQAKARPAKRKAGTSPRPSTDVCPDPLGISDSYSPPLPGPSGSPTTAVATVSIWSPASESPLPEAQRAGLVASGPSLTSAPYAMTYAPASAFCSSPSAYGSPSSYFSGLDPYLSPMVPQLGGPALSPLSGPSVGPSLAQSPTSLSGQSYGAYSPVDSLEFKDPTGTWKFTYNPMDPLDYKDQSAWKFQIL
# How it was run: as §1
# [19] = molecular target: ETV1 (Homo sapiens, UniProt P50549 1-477); conditions: protein: recombinant; tags: N-terminal GST; dsDNA, one strand shown
# Chain of ETV1 (P50549 whole entry): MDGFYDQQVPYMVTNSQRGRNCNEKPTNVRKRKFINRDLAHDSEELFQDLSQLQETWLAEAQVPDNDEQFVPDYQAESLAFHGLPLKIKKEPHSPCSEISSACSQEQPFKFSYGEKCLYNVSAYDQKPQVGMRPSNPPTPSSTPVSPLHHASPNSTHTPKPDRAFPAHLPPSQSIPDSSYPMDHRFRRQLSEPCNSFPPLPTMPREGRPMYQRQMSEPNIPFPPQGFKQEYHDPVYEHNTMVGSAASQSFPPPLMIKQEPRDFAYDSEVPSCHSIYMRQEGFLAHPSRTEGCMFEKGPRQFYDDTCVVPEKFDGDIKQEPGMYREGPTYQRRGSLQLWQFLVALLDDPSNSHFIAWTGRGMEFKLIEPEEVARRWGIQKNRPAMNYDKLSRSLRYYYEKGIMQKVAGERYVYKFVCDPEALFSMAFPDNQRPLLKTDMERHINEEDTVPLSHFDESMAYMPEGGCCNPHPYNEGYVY
# How it was run: as §1
sequence,measurement,setting,value
TACAGA,binding signal,[1],"1.08 fold enrichment (6-mer frequency, TF over GST control)"
same,binding signal,[2],"1.14 fold enrichment (6-mer frequency, TF over GST control)"
same,binding signal,[3],"1.25 fold enrichment (6-mer frequency, TF over GST control)"
same,binding signal,[4],"1.11 fold enrichment (6-mer frequency, TF over GST control)"
same,binding signal,[5],"1.14 fold enrichment (6-mer frequency, TF over GST control)"
same,binding signal,[6],"1.11 fold enrichment (6-mer frequency, TF over GST control)"
same,binding signal,[7],"1.13 fold enrichment (6-mer frequency, TF over GST control)"
same,binding signal,[8],"1.16 fold enrichment (6-mer frequency, TF over GST control)"
same,binding signal,[9],"1.06 fold enrichment (6-mer frequency, TF over GST control)"
same,binding signal,[10],"1.13 fold enrichment (6-mer frequency, TF over GST control)"
same,binding signal,[11],"1.12 fold enrichment (6-mer frequency, TF over GST control)"
same,binding signal,[12],"1.28 fold enrichment (6-mer frequency, TF over GST control)"
same,binding signal,[13],"1.25 fold enrichment (6-mer frequency, TF over GST control)"
same,binding signal,[14],"1.13 fold enrichment (6-mer frequency, TF over GST control)"
same,binding signal,[15],"1.1 fold enrichment (6-mer frequency, TF over GST control)"
same,binding signal,[16],"1.25 fold enrichment (6-mer frequency, TF over GST control)"
same,binding signal,[17],"1.11 fold enrichment (6-mer frequency, TF over GST control)"
same,binding signal,[18],"1.25 fold enrichment (6-mer frequency, TF over GST control)"
same,binding signal,[19],"1.16 fold enrichment (6-mer frequency, TF over GST control)"
